Screens as filed in PubChem.
Giardia kill: Small Molecules that selectively kill Giardia lamblia: qHTS. Giardia lamblia trophozoite viability. activity change, % at 7.66 µM, hits read low. 340,000 tested, 0.15% active. AID 540267, 2011; in the data active = activity change below about -80%; inconclusive = between about -30% and that limit;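 also: parasites exposed to compound for two days anaerobically before the ATP read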
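Compounds were tested on trophozoites seeded at 100 cells/well and held 48 hrs at 37 deg C anaerobically. An ATP-based luminescent kit measured the remaining live cells.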
KB-V1 cytotox: qHTS assay for MDR1-selective chemotherapeutics: Primary screen using the drug-selected MDR subline cells KB-V1; KB-V1 MDR cells viability, CellTiter-Glo, 72 h; 400,000 tested, 3.4% active; Potency, µM (series often up to 46.1 µM), actives largely listed as cytotoxic; also: potency is read from the fitted curve at half-maximal effect; nearly all actives have a fitted effect of over 60% in size
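Cytotoxicity via CellTiter-Glo luminescence after 72 h compound exposure at 37 degrees C. Cells: drug-selected KB-V1 line, DMEM phenol-red free plus 10% FBS. Compounds tested at multiple concentrations; normalized data fitted to concentration-effect curves.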
Nrf2 inh: Nrf2 qHTS screen for inhibitors; Potency, µM (titrated, usually from 46 µM), for the others: at the top dose activity change, negative = inhibition, most hits filed as inhibitors; 360,000 tested, 2.1% active; A549 ARE-Fluc reporter, luciferase luminescence, 18-24 h; also: potency is read from the fitted curve at half-maximal effect; nearly all actives have a fitted effect of over 60% in size
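Cells were seeded and rested 2 h, then exposed to compounds for 18-24 h. CellTiter-Fluor was read first as a viability measure. BugLite was added 15 min before the final luminescent read of ARE-luciferase activity in A549 cells.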
A549 tox: Nrf2 qHTS screen for inhibitors: counterscreen for cytotoxicity; A549 ARE-Fluc cells, CellTiter-Fluor viability, 18-24 h; Potency, µM (series often up to 46 µM), without a hit: at the top dose activity change, negative = cytotoxicity, actives largely listed as inhibitors; 390,000 tested, 0.16% active; AID 504648, 2011; also: potency is read from the fitted curve at half-maximal effect
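A549 ARE_Fluc cells in 5% FBS OPTI-MEM were exposed to compounds in concentration-response for 18-24 h at 37 deg C. Viability was read by CellTiter-Fluor fluorescence (Ex 405/Em 525) after 30 min, before the luciferase read.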
PI4K2A block: qHTS for small molecular inhibitors of PI4K2A; purified PI4K2A, ADP-Glo luminescence, 1 h; stronger effect = lower value; activity change, negative = inhibition, % at 76.9 µM; 420,000 tested, 0.13% active; in the data active = activity change below about -50%; inconclusive = mostly about -30% to -49%;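 also: -100% = wells without enzyme as full effect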
Target sequence (Q9BTU6 whole entry, looked up): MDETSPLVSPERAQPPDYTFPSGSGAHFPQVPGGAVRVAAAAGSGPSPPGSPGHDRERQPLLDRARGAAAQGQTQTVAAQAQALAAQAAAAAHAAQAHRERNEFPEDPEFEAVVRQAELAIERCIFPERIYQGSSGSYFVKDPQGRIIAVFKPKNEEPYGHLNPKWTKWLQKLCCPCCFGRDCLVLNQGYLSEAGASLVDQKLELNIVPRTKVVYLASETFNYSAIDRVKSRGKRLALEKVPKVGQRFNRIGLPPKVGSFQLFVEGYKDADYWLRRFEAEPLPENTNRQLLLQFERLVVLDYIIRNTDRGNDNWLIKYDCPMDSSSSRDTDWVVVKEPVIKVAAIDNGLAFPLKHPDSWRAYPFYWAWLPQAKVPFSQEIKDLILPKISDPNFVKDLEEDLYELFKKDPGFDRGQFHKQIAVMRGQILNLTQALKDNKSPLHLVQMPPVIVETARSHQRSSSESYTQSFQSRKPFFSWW
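Compounds are screened against recombinant PI4K2A using PI as substrate and ATP, the latter dispensed at 300 microM. Reactions run one hour at ambient temperature before ADP-Glo detection; full inhibition defined by wells lacking enzyme.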
KB-3-1 tox: qHTS assay for MDR1-selective chemotherapeutics: Primary screen using the parental adenocarcinoma cell KB-3-1; KB-3-1 viability, CellTiter-Glo ATP luminescence, 72 h; Potency, µM (series often up to 46.1 µM), actives largely listed as cytotoxic; 400,000 tested, 1.4% active; also: potency is read from the fitted curve at half-maximal effect; nearly all actives have a fitted effect of over 60% in size
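Parental KB-3-1 adenocarcinoma cells in phenol-red-free DMEM with 10% FBS were pin-treated with compounds at several concentrations, incubated 72 h at 37 °C, and viability read by CellTiter-Glo luminescence; concentration-effect curves were fitted after normalization.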
The depositor's hits bear a star; i = inactive; ? = inconclusive; · = not tested or not shown. Only some compounds are listed: those with a hit (about 5.7% of all), similar ones and a draw of the others. Unless noted, calls follow the shape of the dose curve; as a rule, active = well fitted curve in the direction sought with a large enough effect; inconclusive = small, poorly fitted or top-dose-only effect, or another doubt; inactive = no such curve, though single readings can be large; an effect the other way counts as inactive or inconclusive. Unless noted, % is scaled to controls: 0 for no effect and ±100 for the full control effect.

SMILES	Giardia kill	KB-V1 cytotox	Nrf2 inh	A549 tox	PI4K2A block	KB-3-1 tox
c1ccc(-c2nc3ccccc3o2)nc1	-6	i	?	-5%	5	i
COc1ccc(Cl)cc1NS(=O)(=O)c1cc(-c2cc(C)no2)ccc1C	·	3.7µM*	?	-21%	-2	13µM*
CC(C)[C@H]1Cn2nnc(-c3ccccc3)c2Cn2c3ccccc3c(=O)n21	·	·	·	·	-5	·
Cc1nc2c(=O)n(C)c(=O)n(C)c2nc1Cl	6	?	18µM*	?	-22	15µM*
CCOC(=O)c1oc2ccccc2c1NC(=O)COc1ccc(F)cc1	-13	8.2µM*	-17%	-21%	2	i
O=C(c1cc([N+](=O)[O-])ccc1Cl)N1CCN(c2ccc([N+](=O)[O-])cc2)CC1	-24	?	21µM*	?	4	i
CCCCC(=O)Nc1cccc(-c2nnc(-c3ccccc3)o2)c1	-10	18µM*	·	2%	-15	i
CCN(CC)S(=O)(=O)c1ccc2oc(C(=O)NCc3ccc(C)cc3)c(C)c2c1	-7	?	16µM*	2%	0	i
O=C(Nc1nccs1)c1ccc(N2C(=O)C3CCCCC3C2=O)cc1 (stereo not drawn)	-5	i	6%	-4%	-1	i
CCOC(=O)N1CCN(C(=O)c2ccc(SC)cc2OC)CC1	0	i	12µM*	0%	-3	i
Clc1nnc(N2CCCCC2)c2ccccc12	9	?	16µM*	1%	-7	i
COc1cc(C2=NOC(C(=O)NCc3ccco3)C2)cc(OC)c1OC (stereo not drawn)	-11	2.9µM*	·	-20%	-1	i
CC1CCN(S(=O)(=O)c2cc3c4c(c2)CC(=O)N4CCC3)CC1	·	i	·	-2%	-4	i
COc1ccc(-c2ccc(=O)n(CC(=O)Nc3ccc(N(C)C)cc3)n2)cc1	·	i	·	-3%	-5	i
Cc1ccc(-c2nc(NCCCO)c3ccccc3n2)cc1	0	?	6%	-5%	5	i
COc1ccc(C2C(C(=O)Nc3ccc(F)cc3F)CCC(=O)N2c2ccc(OC)cc2)cc1 (stereo not drawn)	·	·	·	·	-3	·
COc1ccccc1Cn1cnc2cccnc21	-1	i	3%	-4%	4	i
COc1cc(-c2nc(S(=O)(=O)c3ccc(Cl)cc3)c(N3CCOCC3)o2)cc(OC)c1OC	-11	0.52µM*	-28%	-19%	-8	i
CCOc1ccc(Oc2nc(Nc3ccc(C)cc3)nc(N(C)C)n2)nn1	-10	?	21µM*	-12%	-1	i
O=c1oc2cc(O)ccc2s1	0	?	13µM*	2%	-7	i
O=C(Nc1ccc(F)cc1F)c1cc(-c2ccc(Cl)cc2)nc2ccccc12	·	·	·	·	3	·
CCc1ccc(C2=NN(S(C)(=O)=O)C(c3cccs3)C2)cc1 (stereo not drawn)	-3	15µM*	?	-1%	0	?
O=C(O)c1cccc(C(=O)O)c1	2	i	4%	-2%	-3	i
COc1cccc(N2CCN(CC(=O)Nc3ccc(S(=O)(=O)N4CCCCCC4)cc3)CC2)c1	-2	21µM*	-26%	-3%	-1	i
N#Cc1ccc(S(=O)(=O)N2CCN(c3nc(-c4ccccc4)nc4ccccc34)CC2)cc1	-17	·	2%	-2%	·	·
SMILES	Giardia kill	KB-V1 cytotox	Nrf2 inh	A549 tox	PI4K2A block	KB-3-1 tox
N#Cc1c(NC(=O)c2ccc(Br)o2)n(-c2ccccc2)c2nc3ccccc3nc12	10	i	?	-12%	-52*	i
CCCN1CNc2c(c(=O)[nH]c(=S)n2CCc2ccc(C)c(C)c2)C1	-8	·	?	3%	·	·
Cc1nc(N2CCCCC2C)c2nnn(Cc3ccccc3)c2n1 (stereo not drawn)	·	·	·	·	-1	·
O=C(CCl)Nc1cccc2ncccc12	-4	?	16µM*	23µM*	-2	?
CCCCCCCC/C=C/C(=O)O	·	·	·	·	3	·
O=S1(=O)c2c(cccc2N2CCC[C@H]2CO)OCCCN1C1CC1	·	·	·	·	2	·
COc1ccc(S(=O)(=O)N(C(=O)c2ccncc2)c2ccc3oc4c(c3c2)CCCC4)cc1	-1	?	?	?	3	?
Cc1ccc2cc(COC(=O)C3CCCO3)c(=O)[nH]c2c1 (stereo not drawn)	23	12µM*	4%	-3%	4	?
N#Cc1ccc(NC(=O)OC2CC3CC2[C@H]2CCCCN2C3)cc1 (stereo partly drawn)	·	·	·	·	-4	·
CCCCC(CC)CNC(=O)c1ccc2c(=O)n(CCOC)c(=O)[nH]c2c1 (stereo not drawn)	15	i	?	-4%	2	i
C=CCN1[C@H](CC(C)C)COc2cc(F)ccc2S1(=O)=O	·	·	·	·	-3	·
O=C1N/C(=N\N=C\c2ccccn2)SC1Cc1cccc(SC(F)F)c1 (stereo not drawn)	-14	3.7µM*	16µM*	-19%	-1	?
COc1ccc(CCn2c(=S)[nH]c(=O)c3c(C)cc(C)nc32)cc1OC	14	·	-1%	16%	·	·
CSc1ccccc1NC(=O)c1ccccc1N(C)S(C)(=O)=O	1	i	10%	-1%	4	i
CCOC(=O)C1CCCN(C(=O)Cn2cccc2C(=O)c2ccccc2)C1 (stereo not drawn)	2	i	-4%	-4%	-19	i
Cc1csc(SCCn2c(N3CCN(c4ccccc4)CC3)nc3c2c(=O)[nH]c(=O)n3C)n1	-3	21µM*	0%	-1%	-11	i
Cc1ccc(N/C(N)=N/c2nc(C)cc(C)n2)cc1	1	?	-10%	-8%	4	i
O=C(Nc1nnc(-c2ccco2)o1)c1ccc(S(=O)(=O)N2CCCCC2)cc1	·	?	·	·	-1	?
O=C(NCCOc1ccccc1)c1cc(C(=O)NCCOc2ccccc2)cc([N+](=O)[O-])c1	2	3.7µM*	-4%	1%	-2	?
